Experimental data: PubChem BioAssay (EPA / NIEHS)
Where “and” joins values, the source holds several entries; their conditions need not be identical. Equal values may be shown once. Inconclusive results are not listed. Some compounds were tested as several samples or in several runs, with calls that do not always agree. Calls of active or inactive are those of the source. Rule for the calls: active = hit-call score of the fitted dose curve at least 0.9, where 1 is the maximum; inconclusive = response in the unintended direction; inactive = score below 0.9.

Tests used:
[1] = ATG_M_06_XSP2: Attagene TRANS-FACTORIAL Multi-Species (XSP2) HepG2 Assay for M06 Transcription Factor (Internal Marker) (AID 2283811);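 note: internal background marker reporter mRNA measured by RT-PCR and capillary electrophoresis; hits are increases in signal above the DMSO baseline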
How it was run: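 HepG2, multiplexed reporter transfection; 24 h dosing; AR stimulated with 3 nM 6-alpha-fluorotestosterone + 1.5 nM norgestrel; RNA → RT-PCR → 6-FAM primer extension → HpaI → CE. Positive direction vs DMSO.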

[2] = test system: turtle Estrogen Receptor (ERa), gene 101933533; experiment: ATG_trERa_XSP2: Attagene TRANS-FACTORIAL Multi-Species (XSP2) HepG2 Assay for turtle Estrogen Receptor (ERa) (AID 2283812);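 note: human HepG2 liver cells transiently expressing turtle ERa-Gal4 chimeric receptor; actives raise reporter signal above DMSO so AC50 reflects agonist activity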
How it was run: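 HepG2 cells transiently transfected with GAL4-UAS reporter units expressing turtle ERa-Gal4 chimera. Reporter mRNA measured after 24 h dosing by RT-PCR, fluorescent labelling and capillary electrophoresis; gain of signal fitted versus DMSO.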

[3] = target: zebrafish Estrogen Receptor (ER1), esr1 (gene 259252) (UniProt P57717); experiment: ATG_zfER1_XSP2: Attagene TRANS-FACTORIAL Multi-Species (XSP2) HepG2 Assay for zebrafish Estrogen Receptor (ER1) (AID 2283816)
zebrafish Estrogen Receptor (ER1), esr1 (gene 259252), sequence (P57717 whole entry, looked up, the tested form may be a part): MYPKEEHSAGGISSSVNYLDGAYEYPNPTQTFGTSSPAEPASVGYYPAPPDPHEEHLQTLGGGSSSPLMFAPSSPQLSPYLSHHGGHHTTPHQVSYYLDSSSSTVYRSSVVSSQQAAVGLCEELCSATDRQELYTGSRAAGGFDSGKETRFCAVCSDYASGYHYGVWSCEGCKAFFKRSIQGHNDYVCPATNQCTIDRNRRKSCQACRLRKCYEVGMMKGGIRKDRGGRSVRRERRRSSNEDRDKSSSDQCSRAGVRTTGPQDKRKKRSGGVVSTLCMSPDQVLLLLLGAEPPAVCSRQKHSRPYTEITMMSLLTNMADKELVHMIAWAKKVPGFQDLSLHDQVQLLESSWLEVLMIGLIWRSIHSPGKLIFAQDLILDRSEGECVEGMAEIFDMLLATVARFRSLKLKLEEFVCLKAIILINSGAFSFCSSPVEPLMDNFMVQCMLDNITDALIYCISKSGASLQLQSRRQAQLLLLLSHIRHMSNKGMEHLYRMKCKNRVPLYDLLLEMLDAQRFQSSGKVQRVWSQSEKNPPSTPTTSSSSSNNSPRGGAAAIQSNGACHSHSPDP
How it was run: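 HepG2 cells transiently transfected with a GAL4-UAS reporter and a chimeric zebrafish ER1-Gal4 construct, dosed 24 h. Reporter mRNA quantified by RT-PCR, labelling, HpaI digestion and capillary electrophoresis, relative to DMSO.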

[4] = target: chicken Estrogen Receptor (ERa), ESR1 (gene 396099) (UniProt P06212); experiment: ATG_chERa_XSP2: Attagene TRANS-FACTORIAL Multi-Species (XSP2) HepG2 Assay for chicken Estrogen Receptor (ERa) (AID 2283817);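 note: actives raise reporter signal above DMSO so AC50 reflects ER activation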
chicken Estrogen Receptor (ERa), ESR1 (gene 396099), sequence (P06212 whole entry, looked up, the tested form may be a part): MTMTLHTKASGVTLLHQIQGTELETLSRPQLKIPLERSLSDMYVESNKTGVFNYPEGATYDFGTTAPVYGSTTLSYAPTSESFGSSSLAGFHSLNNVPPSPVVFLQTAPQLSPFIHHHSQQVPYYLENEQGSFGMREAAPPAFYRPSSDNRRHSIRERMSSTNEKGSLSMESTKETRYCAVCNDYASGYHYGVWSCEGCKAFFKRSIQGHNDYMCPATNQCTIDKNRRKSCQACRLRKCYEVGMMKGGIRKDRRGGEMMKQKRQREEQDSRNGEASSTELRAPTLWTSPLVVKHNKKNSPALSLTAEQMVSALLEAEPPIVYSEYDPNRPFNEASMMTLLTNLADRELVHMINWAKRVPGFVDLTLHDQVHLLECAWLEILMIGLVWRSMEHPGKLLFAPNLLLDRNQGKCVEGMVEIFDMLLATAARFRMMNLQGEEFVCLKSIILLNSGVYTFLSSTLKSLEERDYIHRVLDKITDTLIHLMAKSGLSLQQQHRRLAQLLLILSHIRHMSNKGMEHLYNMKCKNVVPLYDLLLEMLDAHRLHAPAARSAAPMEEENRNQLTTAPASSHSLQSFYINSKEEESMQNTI
How it was run: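 Transient MRTU transfection of HepG2 → 24 h chemical dosing → TriZol RNA, oligo(dT) RT → PCR, 6-FAM primer extension, HpaI digest → CE quantitation of chicken ERa-Gal4-driven reporter mRNA. Positive direction vs DMSO.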

[5] = test system: chicken Androgen Receptor (AR), gene 422165; experiment: ATG_chAR_XSP2: Attagene TRANS-FACTORIAL Multi-Species (XSP2) HepG2 Assay for chicken Androgen Receptor (AR) (AID 2283819);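 note: hits raise reporter mRNA above DMSO so potency is for activation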
How it was run: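 HepG2 cells transiently transfected with chicken AR–GAL4 chimeric reporter constructs, stimulated with 3 nM 6-alpha-fluorotestosterone plus 1.5 nM norgestrel, dosed 24 h. Reporter mRNA quantified by RT-PCR and capillary electrophoresis; gain of signal fitted versus DMSO.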

[6] = test system: frog Estrogen Receptor (ER), gene 398734; experiment: ATG_frER1_XSP2: Attagene TRANS-FACTORIAL Multi-Species (XSP2) HepG2 Assay for frog Estrogen Receptor (ER) (AID 2283821);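 note: hits raise reporter mRNA above DMSO baseline so potency means agonist or activator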
How it was run: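 Steps: transfect HepG2 with multiple reporter transcription units; treat with chemical for 24 h; isolate RNA, reverse-transcribe, PCR-amplify, label with 6-FAM, digest with HpaI; resolve fragments by capillary electrophoresis. Signal is scored against DMSO.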

[7] = test system: zebrafish Estrogen Receptor (ER2b), gene 317733; experiment: ATG_zfER2b_XSP2: Attagene TRANS-FACTORIAL Multi-Species (XSP2) HepG2 Assay for zebrafish Estrogen Receptor (ER2b) (AID 2283823);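 note: fitted upward as reporter gain over DMSO so potency reflects activation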
How it was run: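 Transcriptional induction measured as reporter mRNA (RT-PCR, fluorescent capillary electrophoresis) in transiently transfected HepG2 cells after 24 h dosing; DMSO served as negative control and baseline.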

[8] = test system: zebrafish Androgen Receptor (AR), gene 100005148; experiment: ATG_zfAR_XSP2: Attagene TRANS-FACTORIAL Multi-Species (XSP2) HepG2 Assay for zebrafish Androgen Receptor (AR) (AID 2283825);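 note: hits raise reporter mRNA above DMSO so AC50 reflects agonist-type gain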
How it was run: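 Zebrafish AR–GAL4 chimera transiently expressed with GAL4-UAS reporter in HepG2 cells, co-stimulated with 3 nM 6-alpha-fluorotestosterone and 1.5 nM norgestrel; 24 h dosing, reporter mRNA read by RT-PCR/capillary electrophoresis versus DMSO.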

[9] = ATG_M_32_XSP2: Attagene TRANS-FACTORIAL Multi-Species (XSP2) HepG2 Assay for M19 Transcription Factor (Internal Marker) (AID 2283826)
How it was run: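 An internal background marker among multiplexed transfected reporters in HepG2 liver cells was measured 24 h after dosing. Androgen receptor stimulation came from 3 nM 6-alpha-fluorotestosterone and 1.5 nM norgestrel.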

[10] = target: Nuclear receptor subfamily 1 group I member 2 (Mus musculus) (UniProt O54915); experiment: ATG_mPXR_XSP1: Attagene TRANS-FACTORIAL Multi-Species (XSP1) HepG2 Assay for mouse Pregnane X Receptor (PXR) (AID 2283803)
Nuclear receptor subfamily 1 group I member 2 (Mus musculus), sequence (O54915 whole entry, looked up, the tested form may be a part): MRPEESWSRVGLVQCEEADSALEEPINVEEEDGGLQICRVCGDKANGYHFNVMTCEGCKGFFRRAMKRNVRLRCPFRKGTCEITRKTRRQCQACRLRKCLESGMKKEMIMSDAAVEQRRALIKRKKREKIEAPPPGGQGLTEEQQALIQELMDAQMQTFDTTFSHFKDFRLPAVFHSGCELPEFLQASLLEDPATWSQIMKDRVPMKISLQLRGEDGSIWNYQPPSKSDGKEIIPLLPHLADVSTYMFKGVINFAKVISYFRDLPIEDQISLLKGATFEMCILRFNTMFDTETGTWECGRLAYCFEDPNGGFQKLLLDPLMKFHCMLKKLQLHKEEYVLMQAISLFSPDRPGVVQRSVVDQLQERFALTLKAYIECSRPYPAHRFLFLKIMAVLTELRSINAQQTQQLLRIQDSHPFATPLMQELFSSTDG
How it was run: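 Transiently transfected HepG2 cells expressing a receptor-Gal4 chimera drive a GAL4-UAS reporter; 3 nM 6-alpha-fluorotestosterone included. Reporter mRNA read 24 h post-dose by RT-PCR and capillary electrophoresis; gain of signal relative to DMSO.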

[11] = target: frog Thyroid hormone Receptor alpha (TRa), thra-a (gene 397942) (UniProt P15204); experiment: ATG_frTRa_XSP1: Attagene TRANS-FACTORIAL Multi-Species (XSP1) HepG2 Assay for frog Thyroid hormone Receptor alpha (TRa) (AID 2283804)
frog Thyroid hormone Receptor alpha (TRa), thra-a (gene 397942), sequence (P15204 whole entry, looked up, the tested form may be a part): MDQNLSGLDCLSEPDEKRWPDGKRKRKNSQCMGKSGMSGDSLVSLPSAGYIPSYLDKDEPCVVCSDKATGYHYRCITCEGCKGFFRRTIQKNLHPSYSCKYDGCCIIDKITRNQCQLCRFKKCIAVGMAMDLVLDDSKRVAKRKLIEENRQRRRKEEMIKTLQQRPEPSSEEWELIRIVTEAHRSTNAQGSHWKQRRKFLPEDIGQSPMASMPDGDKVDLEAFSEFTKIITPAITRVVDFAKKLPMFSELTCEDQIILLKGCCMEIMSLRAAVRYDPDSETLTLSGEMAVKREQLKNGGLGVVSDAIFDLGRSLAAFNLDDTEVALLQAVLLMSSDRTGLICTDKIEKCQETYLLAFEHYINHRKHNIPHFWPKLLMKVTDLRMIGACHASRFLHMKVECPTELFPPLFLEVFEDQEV
How it was run: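 HepG2 cells transiently transfected with frog TRa-GAL4 chimeric reporter units, dosed 24 hr with 3 nM 6-alpha-fluorotestosterone present; reporter mRNA quantified by RT-PCR, fluorescent labelling and capillary electrophoresis, gain of signal versus DMSO.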

[12] = test system: turtle Thyroid Hormone Receptor, alpha (TRa), gene 101949057; experiment: ATG_trTRa_XSP1: Attagene TRANS-FACTORIAL Multi-Species (XSP1) HepG2 Assay for turtle Thyroid Hormone Receptor, alpha (TRa) (AID 2283806)
How it was run: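 HepG2 cells transiently transfected with GAL4-UAS reporter units and chimeric receptor-Gal4 constructs, with 3 nM 6-alpha-fluorotestosterone present. Reporter mRNA was quantified 24 h after dosing by RT-PCR, 6-FAM labelling and capillary electrophoresis; gain of signal versus DMSO.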

[13] = target: zebrafish Thyroid Hormone Receptor alpha (TRa), thraa (gene 30670) (UniProt Q98867); experiment: ATG_zfTRa_XSP1: Attagene TRANS-FACTORIAL Multi-Species (XSP1) HepG2 Assay for zebrafish Thyroid Hormone Receptor alpha (TRa) (AID 2283807)
zebrafish Thyroid Hormone Receptor alpha (TRa), thraa (gene 30670), sequence (Q98867 whole entry, looked up, the tested form may be a part): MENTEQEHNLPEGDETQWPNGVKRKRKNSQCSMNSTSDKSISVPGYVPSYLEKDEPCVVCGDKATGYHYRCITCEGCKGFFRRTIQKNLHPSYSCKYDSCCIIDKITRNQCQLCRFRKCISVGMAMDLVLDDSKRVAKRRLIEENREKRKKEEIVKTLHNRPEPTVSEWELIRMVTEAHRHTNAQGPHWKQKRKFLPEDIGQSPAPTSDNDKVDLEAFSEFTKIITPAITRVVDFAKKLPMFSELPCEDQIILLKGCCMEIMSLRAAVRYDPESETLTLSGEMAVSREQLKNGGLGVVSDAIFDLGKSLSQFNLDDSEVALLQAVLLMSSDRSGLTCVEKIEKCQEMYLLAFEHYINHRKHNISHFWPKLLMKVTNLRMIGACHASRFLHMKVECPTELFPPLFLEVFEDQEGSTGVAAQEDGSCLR
How it was run: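 HepG2 cells transiently transfected with GAL4-UAS reporter units including a zebrafish TRa–Gal4 chimera, dosed 24 h with 3 nM 6-alpha-fluorotestosterone present. Reporter mRNA quantified by RT-PCR and capillary electrophoresis; gain versus DMSO.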

[14] = target: zebrafish Thyroid Hormone Receptor beta (TRb), thrb (gene 30607) (UniProt Q9PVE4); experiment: ATG_zfTRb_XSP1: Attagene TRANS-FACTORIAL Multi-Species (XSP1) HepG2 Assay for zebrafish Thyroid Hormone Receptor beta (TRb) (AID 2283809)
zebrafish Thyroid Hormone Receptor beta (TRb), thrb (gene 30607), sequence (Q9PVE4 whole entry, looked up, the tested form may be a part): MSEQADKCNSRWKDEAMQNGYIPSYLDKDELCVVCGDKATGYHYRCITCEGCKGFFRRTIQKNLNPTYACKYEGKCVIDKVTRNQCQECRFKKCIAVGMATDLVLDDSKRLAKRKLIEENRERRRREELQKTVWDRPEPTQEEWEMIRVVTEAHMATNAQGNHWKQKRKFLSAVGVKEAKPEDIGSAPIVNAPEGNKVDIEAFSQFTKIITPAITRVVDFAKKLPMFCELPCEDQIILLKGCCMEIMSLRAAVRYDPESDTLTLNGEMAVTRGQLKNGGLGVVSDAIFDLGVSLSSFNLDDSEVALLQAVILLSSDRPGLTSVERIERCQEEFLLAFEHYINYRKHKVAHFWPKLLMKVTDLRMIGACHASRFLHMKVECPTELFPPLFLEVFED
How it was run: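 HepG2 cells transiently transfected with multiplexed GAL4-UAS reporter units expressing chimeric zebrafish TRb–Gal4. Dosed 24 h with 3 nM 6-alpha-fluorotestosterone present; reporter mRNA measured by RT-PCR, HpaI digestion and capillary electrophoresis; gain of signal versus DMSO.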

[15] = ATG_XTT_Cytotoxicity_XSP1: Cytotoxicity Assessment in the Attagene TRANS-FACTORIAL Multi-Species (XSP1) HepG2 Assay (AID 2283810)
How it was run: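 XTT viability readout taken at 24 hours post-dosing in HepG2 liver cells co-treated with 3 nM 6-alpha-fluorotestosterone. Signal loss relative to DMSO controls reflects cytotoxicity.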

[16] = target: human Thyroid hormone Receptor alpha (TRa), THRA (gene 7067) (UniProt P10827); experiment: ATG_hTRa_XSP1: Attagene TRANS-FACTORIAL Multi-Species (XSP1) HepG2 Assay for human Thyroid hormone Receptor alpha (TRa) (AID 2283805)
human Thyroid hormone Receptor alpha (TRa), THRA (gene 7067), sequence (P10827 whole entry, looked up, the tested form may be a part): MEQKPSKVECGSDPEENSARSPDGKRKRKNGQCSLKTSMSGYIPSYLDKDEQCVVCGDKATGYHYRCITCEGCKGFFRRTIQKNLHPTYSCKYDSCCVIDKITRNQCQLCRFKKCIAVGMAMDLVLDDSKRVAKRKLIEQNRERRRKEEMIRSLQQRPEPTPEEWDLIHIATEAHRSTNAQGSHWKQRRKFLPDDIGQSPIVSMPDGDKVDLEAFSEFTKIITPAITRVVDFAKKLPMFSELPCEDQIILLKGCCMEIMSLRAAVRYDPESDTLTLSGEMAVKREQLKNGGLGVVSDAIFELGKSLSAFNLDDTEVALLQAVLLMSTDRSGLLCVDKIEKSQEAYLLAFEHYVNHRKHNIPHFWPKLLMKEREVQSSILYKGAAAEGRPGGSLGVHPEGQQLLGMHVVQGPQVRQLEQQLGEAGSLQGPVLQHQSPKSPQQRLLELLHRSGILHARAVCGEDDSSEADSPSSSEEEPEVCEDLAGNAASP
How it was run: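 HepG2 cells transiently transfected with GAL4-UAS reporter units expressing chimeric NR-Gal4 proteins, dosed 24 hours with 3 nM 6-alpha-fluorotestosterone present. Reporter mRNA measured by RT-PCR and capillary electrophoresis; gain of signal fitted versus DMSO.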

[17] = target: human Thyroid hormone Receptor beta (TRb), THRB (gene 7068) (UniProt P10828); experiment: ATG_hTRb_XSP1: Attagene TRANS-FACTORIAL Multi-Species (XSP1) HepG2 Assay for human Thyroid hormone Receptor beta (TRb) (AID 2283808)
human Thyroid hormone Receptor beta (TRb), THRB (gene 7068), sequence (P10828 whole entry, looked up, the tested form may be a part): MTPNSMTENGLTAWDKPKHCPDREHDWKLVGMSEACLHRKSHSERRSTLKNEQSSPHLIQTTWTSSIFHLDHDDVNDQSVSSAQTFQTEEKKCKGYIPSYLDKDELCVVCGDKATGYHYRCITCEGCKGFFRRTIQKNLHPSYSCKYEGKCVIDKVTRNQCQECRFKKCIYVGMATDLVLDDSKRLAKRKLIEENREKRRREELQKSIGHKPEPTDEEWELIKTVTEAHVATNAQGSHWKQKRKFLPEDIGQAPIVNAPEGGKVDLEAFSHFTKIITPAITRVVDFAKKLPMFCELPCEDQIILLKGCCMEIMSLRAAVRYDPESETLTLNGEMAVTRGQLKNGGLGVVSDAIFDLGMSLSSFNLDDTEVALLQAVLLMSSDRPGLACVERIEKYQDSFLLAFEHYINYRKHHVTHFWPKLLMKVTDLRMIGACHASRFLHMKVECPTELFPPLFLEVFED
How it was run: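 HepG2 cells transiently transfected with reporter units driving GAL4-UAS reporters for chimeric NR-Gal4 proteins; 24 h chemical exposure with 3 nM 6-alpha-fluorotestosterone present. Reporter mRNA quantified by RT-PCR and capillary electrophoresis, gain of signal versus DMSO.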

[18] = test system: turtle Androgen Receptor (AR), gene 101947425; experiment: ATG_trAR_XSP2: Attagene TRANS-FACTORIAL Multi-Species (XSP2) HepG2 Assay for turtle Androgen Receptor (AR) (AID 2283815);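 note: potency for gain of reporter signal meaning activation above DMSO baseline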
How it was run: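 HepG2 cells transiently transfected with GAL4-UAS reporter units for chimeric NR-Gal4 receptors; 24 h dosing in presence of 3 nM 6-alpha-fluorotestosterone and 1.5 nM norgestrel. Reporter mRNA by RT-PCR and capillary electrophoresis, gain of signal versus DMSO.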

[19] = test system: frog Androgen Receptor (AR), gene 399456; experiment: ATG_frAR_XSP2: Attagene TRANS-FACTORIAL Multi-Species (XSP2) HepG2 Assay for frog Androgen Receptor (AR) (AID 2283824);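 note: actives raise reporter signal above DMSO so AC50 reflects agonist-like induction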
How it was run: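 HepG2 cells transiently transfected with GAL4-UAS reporter units and frog (Xenopus laevis) AR-Gal4 chimera; reporter mRNA measured 24 h after dosing by RT-PCR and capillary electrophoresis. Gain of signal fitted relative to DMSO baseline.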

[20] = target: GAL4 Transcription Factor (Internal Marker), GAL4 (gene 855828) (UniProt P04386); experiment: ATG_GAL4_XSP2: Attagene TRANS-FACTORIAL Multi-Species (XSP2) HepG2 Assay for GAL4 Transcription Factor (Internal Marker) (AID 2283814);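 note: GAL4 reporter mRNA background control in MRTU transfected cells not a receptor target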
GAL4 Transcription Factor (Internal Marker), GAL4 (gene 855828), sequence (P04386 whole entry, looked up, the tested form may be a part): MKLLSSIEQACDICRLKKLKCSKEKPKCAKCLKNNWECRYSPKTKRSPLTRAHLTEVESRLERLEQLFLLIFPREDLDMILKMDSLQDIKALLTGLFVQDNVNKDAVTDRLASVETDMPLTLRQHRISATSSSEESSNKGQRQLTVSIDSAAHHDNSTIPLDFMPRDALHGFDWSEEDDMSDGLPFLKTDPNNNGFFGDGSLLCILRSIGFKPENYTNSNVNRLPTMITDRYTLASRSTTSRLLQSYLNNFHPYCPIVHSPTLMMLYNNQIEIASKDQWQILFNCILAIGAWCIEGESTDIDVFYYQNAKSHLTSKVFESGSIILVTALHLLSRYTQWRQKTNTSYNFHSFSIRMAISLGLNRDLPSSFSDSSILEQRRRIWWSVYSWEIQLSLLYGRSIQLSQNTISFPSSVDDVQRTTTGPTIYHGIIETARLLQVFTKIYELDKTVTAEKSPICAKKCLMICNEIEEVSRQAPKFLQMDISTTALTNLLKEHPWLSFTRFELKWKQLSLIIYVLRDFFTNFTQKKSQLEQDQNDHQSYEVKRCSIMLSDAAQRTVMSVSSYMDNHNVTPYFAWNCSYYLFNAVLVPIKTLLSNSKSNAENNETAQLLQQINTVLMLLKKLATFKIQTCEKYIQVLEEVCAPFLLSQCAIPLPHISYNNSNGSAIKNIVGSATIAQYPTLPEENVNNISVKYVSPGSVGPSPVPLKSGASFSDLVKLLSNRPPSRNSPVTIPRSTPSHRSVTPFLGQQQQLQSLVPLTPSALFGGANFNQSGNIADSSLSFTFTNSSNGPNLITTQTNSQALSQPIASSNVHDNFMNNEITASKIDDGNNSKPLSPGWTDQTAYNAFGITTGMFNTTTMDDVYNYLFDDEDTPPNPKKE
How it was run: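 HepG2 cells transiently transfected with GAL4-UAS reporter units, stimulated with 3 nM 6-alpha-fluorotestosterone plus 1.5 nM norgestrel, dosed 24 h. Reporter mRNA by RT-PCR/capillary electrophoresis; gain-of-signal fit versus DMSO, background control.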

Measured: AC50

C[C@H]1CCCC(=O)CCC/C=C/c2cc(O)cc(O)c2C(=O)O1
inactive: [1] | [3] | [5]
active: [2] 7 nM and 1.7 nM | [3] 9.96 nM | [4] 6.03 nM and 1.45 nM | [6] 7.04 nM and 6.82 nM | [7] 27.1 nM and 8.37 nM

CC(=O)C=C(C)C
inactive: [1] | [2] | [3] | [4] | [5] | [6] | [7] | [8] | [9]

O=S(=O)(c1ccc(Cl)cc1)c1ccc(Cl)cc1
active: [2] 14.4 µM and 15.9 µM | [3] 26.6 µM and 37.7 µM | [4] 35.3 µM and 19.3 µM | [6] 26.4 µM | [7] 100 µM and 27.1 µM
inactive: [1] | [6]

CC(C)(C)CC(C)(C)c1ccc(O)cc1
inactive: [10] | [11] | [12] | [13] | [14] | [15] | [1]
active: [2] 5.79 µM | [4] 4.49 µM | [6] 3.4 µM | [7] 5.17 µM

C[C@]12CCC(=O)C[C@@H]1CC[C@@H]1[C@@H]2CC[C@]2(C)[C@@H](O)CC[C@@H]12
inactive: [16] | [12] | [13] | [17] | [15] | [1] | [2] | [3] | [4] | [6] | [7] | [8] | [9]
active: [18] 33.9 nM | [5] 198 nM | [19] 45.7 nM

C[C@]12CC[C@H](O)CC1=CC[C@@H]1[C@@H]2CC[C@]2(C)C(=O)CC[C@@H]12
inactive: [1] | [20] | [9]
active: [2] 2.22 µM and 1.09 µM | [3] 13.9 µM and 7.49 µM | [4] 2.19 µM and 1.14 µM | [6] 3.14 µM and 1.55 µM | [7] 2.89 µM and 1.73 µM

COP(=O)(OC)O/C(=C\Cl)c1cc(Cl)c(Cl)cc1Cl
active: [10] 30.3 µM | [2] 3.18 µM | [4] 4.9 µM | [7] 45.5 µM
inactive: [13] | [14] | [1] | [20] | [6] | [9]

CC1(C)CCC(Cc2ccc(Cl)cc2)C1(O)Cn1cncn1 (stereo not drawn)
active: [10] 2.24 µM | [2] 5.11 µM | [4] 3.58 µM | [7] 27.5 µM
inactive: [12] | [13] | [17] | [14] | [15] | [1] | [20] | [3] | [6] | [9]
